Data on 14 compounds can be found in PubChem BioAssay.

The target of one assay is Albumin (Bos taurus) (UniProt P02769). Kind of assay: bovine serum albumin binders on microarray, profiling panel, artefact control for SMM control protein annotation, biochemical, small-molecule microarray, Alexa647 label, 635/667 nm fluorescence (AID 1118).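 Also: score merges 667 nm emission intensity and signal-to-noise per printed compound spot.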 To be noted: BSA-A647 binding, fluorescence 635 nm, higher = more signal.
Albumin (Bos taurus), sequence (P02769 whole entry, looked up): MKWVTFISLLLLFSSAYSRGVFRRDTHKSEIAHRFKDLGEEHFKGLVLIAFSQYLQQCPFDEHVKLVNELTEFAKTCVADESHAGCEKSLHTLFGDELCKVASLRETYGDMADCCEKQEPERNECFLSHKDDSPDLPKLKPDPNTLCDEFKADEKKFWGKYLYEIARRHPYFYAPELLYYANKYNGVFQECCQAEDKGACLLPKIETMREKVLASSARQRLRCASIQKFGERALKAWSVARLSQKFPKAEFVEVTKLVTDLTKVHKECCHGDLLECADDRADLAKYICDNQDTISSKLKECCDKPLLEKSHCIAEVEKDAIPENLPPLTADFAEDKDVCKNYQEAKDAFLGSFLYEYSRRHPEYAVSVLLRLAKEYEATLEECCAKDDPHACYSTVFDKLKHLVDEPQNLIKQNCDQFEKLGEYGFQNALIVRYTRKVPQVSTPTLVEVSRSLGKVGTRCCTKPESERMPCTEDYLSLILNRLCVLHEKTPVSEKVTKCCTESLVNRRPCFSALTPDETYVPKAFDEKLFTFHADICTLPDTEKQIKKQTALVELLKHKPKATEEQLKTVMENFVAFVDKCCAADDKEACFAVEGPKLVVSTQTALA
A short description of assay [1]: small-molecule microarray binders of probe aXIP, primary screen, biochemical, NeuroSMM set, 635/667 nm fluorescence (AID 1119).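 Also: probe is the protein aXip251-270 applied at 1 µg/mL to compound-printed slides; binding of probe to printed compounds measured as 667 nm fluorescence plus signal to noise.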 To be noted: higher = more signal, called active from +8 up or from −8 down.
Assay [2] is described as follows: small-molecule binders of probe aNOTCH3, primary screen, biochemical, small-molecule microarray, 635/667 nm fluorescence (AID 1120).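 Also: probe is a biotin-tagged antibody raised against NOTCH3 rather than NOTCH3 protein; score merges spot fluorescence near 667 nm with spot signal to noise.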 As to conditions: higher = more signal.
The nature of assay [3]: small-molecule binders of probe aNOTCH2, primary screen, biochemical, small-molecule microarray, 635/667 nm fluorescence (AID 1121).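 Also: score merges feature fluorescence read at 667 nm with its signal to noise.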 As to conditions: higher = more signal.
Assay [4] addresses Carbonic anhydrase 2 (Homo sapiens) (UniProt P00918). The assay is described as follows: CAII small-molecule binders, profiling panel, biochemical, small-molecule microarray, Alexa647-labelled CAII (AID 1122). As to conditions: CAII-A647 binding fluorescence, higher = more signal.
Assay [5] is described as follows: COS7 lysate on small-molecule microarray, probe aHis, 635 nm (AID 1123).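 Also: z-score combines 667nm fluorescence intensity with signal-to-noise per printed compound spot.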 As to conditions: COS7 cell lysate, fluorescence, higher = more signal.
Assay [6] in a line: compound binding in COS7 lysate, probe aLAP1, primary screen, cell lysate, small-molecule microarray (AID 1124).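 Also: lysate comes from COS7 cells expressing LAP1 and is applied at 0.3 µg/mL; score merges spot fluorescence near 667 nm with signal-to-noise over triplicate slides.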 To be noted: probe aLAP1, fluorescence, higher = more signal.
The subject of another assay is Sam68 (KHDRBS1). Kind of assay: Sam68 small-molecule binders, primary screen, biochemical, small-molecule microarray, 635 nm fluorescence (AID 1125).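 Also: score merges 667 nm channel intensity with signal to noise over triplicate slides.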 As to conditions: small-molecule microarray binding, higher = more signal.
Assay [7] concerns Chordin-like protein 2 (CHRDL2). The assay is described as follows: CHRDL2 small-molecule binders, primary screen, biochemical, small-molecule microarray, 635 nm fluorescence (AID 1126).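 Also: printed compound slides probed with Chrdl2 protein at 4 µg/mL for 1 h at 4 C; score merges 667 nm emission intensity with signal to noise over three replicate slides.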 As to conditions: small-molecule microarray binding, fluorescence 635 nm; higher = more signal.
In assay [8] the target is Concanavalin-A (Canavalia ensiformis) (UniProt P02866). Kind of assay: ConA small-molecule binders, primary screen, artefact control for SMM control protein annotation, biochemical, small-molecule microarray, Alexa647 label, 635 nm (AID 1127).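 Also: z combines 667 nm emission intensity with signal-to-noise across three replicate slides.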 To be noted: ConA-A647 binding fluorescence, higher = more signal.
Concanavalin-A (Canavalia ensiformis), sequence (P02866 whole entry, looked up): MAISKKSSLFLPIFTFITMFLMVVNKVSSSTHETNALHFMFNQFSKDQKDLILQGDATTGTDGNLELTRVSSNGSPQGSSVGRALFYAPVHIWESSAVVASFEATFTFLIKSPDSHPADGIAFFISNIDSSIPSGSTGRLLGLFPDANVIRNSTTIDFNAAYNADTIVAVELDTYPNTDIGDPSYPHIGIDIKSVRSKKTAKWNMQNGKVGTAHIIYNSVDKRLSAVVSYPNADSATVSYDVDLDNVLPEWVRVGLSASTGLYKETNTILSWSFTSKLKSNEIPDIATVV

Calls of active or inactive are those of the source.

Consider `CCCCC(=C=CC[C@@H](O)c1cccc(OCCO)c1)C[C@@H](O)COCc1ccccc1`, for which the composite z-score with Albumin (Bos taurus) was 0.59; in assay [2], -0.158; in [3] it was -0.104; in assay [4], 0.441; in assay [5], 0.696; in assay [6] it was 0.117. Also, the composite z-score in the assay on Sam68 (KHDRBS1) was -0.121; in assay [7], -0.598; in assay [8], -0.302. In [1], the composite Z-score is 0.196 (inactive).

For the compound `COC(=O)[C@@]1(Cc2ccc(F)cc2)[C@H]2c3cc(C(=O)N4CCCC4)n(CCO)c3C[C@H]2CN1C(=O)c1ccccc1`, the composite z-score with Albumin (Bos taurus) is 0.503; in assay [2] it was 0.329; in assay [3], 0.227; in assay [4] it was 0.753; in assay [5], 3.45; in assay [6], 0.393. In addition, the results for the composite z-score (with Sam68 (KHDRBS1); in [7]; in [8]) were -2.03, -1.04 and -0.242, respectively. Besides, the composite Z-score in [1] is -0.196 (inactive).

Regarding `CCCCN1CC=CC23O[C@@H]4C=CCOC(=O)[C@@H]4[C@H]2C(=O)N(CCO)[C@@H]3C1=O` (stereo not given in full), the composite z-score was -0.852 with Albumin (Bos taurus); 0.177 in [2]; -0.185 in assay [3]; 0.85 in assay [4]; -0.291 in assay [5]; -0.217 in assay [6]. The composite z-score in the assay on Sam68 (KHDRBS1) was -0.779; in [7], -1.68; in [8], -1.09. In assay [1], the composite Z-score was -0.483 (inactive).

For `C[C@H]1NC(=O)C([C@@H](C)OCc2ccccc2)NC(=O)[C@@]23C(=O)N[C@@H](Cc4ccccc4)C2[C@H](C)[C@@]2(C)O[C@H]2C3/C=C/C/C=C\CNC1=O` (stereo not given in full), the composite z-score with Albumin (Bos taurus) was -0.224; in assay [2] it was -0.136; in assay [3], -0.177; in assay [4], 0.661; in assay [5], 0.234; in assay [6] it was -0.0311. Also, the results for the composite z-score (in the assay with Sam68 (KHDRBS1); in assay [7]; in assay [8]) were -0.204, 0.601 and -0.401, respectively. Further, the composite Z-score in [1] is -0.211 (inactive).

Regarding `C=C(CC1([C@@H](NP(=O)(c2ccccc2)c2ccccc2)[C@H]2C[C@@H]2CCN(C(=O)OCC)S(=O)(=O)c2ccc(C)cc2)CC1)c1ccccc1`, the composite z-score was found to be 0.963 with Albumin (Bos taurus); 0.6 in assay [2]; 0.354 in assay [3]; 0.355 in [4]; 2.65 in assay [5]; 0.319 in assay [6]. Also, the figures for the composite z-score (with Sam68 (KHDRBS1); in assay [7]; in [8]) were 0.981, -0.845 and 0.74, respectively. In addition, in assay [1], the composite Z-score is 0.39 (inactive).

`COCCOC(=O)N1C(=O)[C@@]2(c3cc(C#CC4=CCCCC4)ccc31)[C@H](c1ccccc1OCCO)N1[C@H](c3ccccc3)[C@H](c3ccccc3)OC(=O)[C@H]1[C@@H]2C(N)=O`: the composite z-score is -0.0123 with Albumin (Bos taurus); 0.0174 in [2]; -0.0728 in assay [3]; 0.265 in assay [4]; 1.14 in assay [5]; 0.561 in assay [6]. For the same compound, the composite z-score in the assay on Sam68 (KHDRBS1) was found to be 1.28; in assay [7] it was 0.492; in assay [8] it was 1.13. Besides, in assay [1], the composite Z-score is -0.463 (inactive).

Take `CN(C)CCCCNC(=O)[C@H]1C[C@H]2C(=O)NCC(=O)N2[C@H]1c1cccc(OCCO)c1`: the composite z-score with Albumin (Bos taurus) was -0.539; in [2], -0.179; in assay [3], -0.146; in [4], 0.655; in [5], 0.0949; in assay [6] it was -0.235. In addition, the composite z-score in the assay on Sam68 (KHDRBS1) was -0.705; in [7] it was 0.281; in assay [8] it was -0.408. Further, in assay [1], the composite Z-score was 0.0388 (inactive).

With `COc1ccc(CCNC(=O)[C@@]2(C)c3ccccc3C(=O)N(Cc3cc(C(F)(F)F)cc(C(F)(F)F)c3)[C@H]2c2ccc(CO)cc2)cc1`, the composite z-score with Albumin (Bos taurus) was 0.0386; in assay [2], -0.179; in assay [3], -0.161; in [4] it was 0.643; in assay [5], 2.41; in assay [6], 0.558. Besides, the composite z-score in the assay on Sam68 (KHDRBS1) came out at 1.13; in [7], 0.394; in assay [8], 0.308. Moreover, the composite Z-score in assay [1] is 0.793 (inactive).

Regarding `CC(C)CNC(=O)[C@@H]1c2ccccc2C(=O)N(Cc2ccccc2)[C@H]1c1ccc(CO)cc1`, the composite z-score was -0.159 with Albumin (Bos taurus); -0.394 in assay [2]; -0.122 in assay [3]; 0.83 in assay [4]; 1.63 in assay [5]; 1.35 in [6]. Also, the composite z-score in the assay with Sam68 (KHDRBS1) is 0.293; in assay [7], -1.1; in assay [8], -0.102. Moreover, the composite Z-score in assay [1] is -0.318 (inactive).

Consider `[N-]=[N+]=Nc1ccccc1[C@@H]1OC(c2ccc(OCCCO)cc2)=N[C@]1(Cc1ccccc1)C(N)=O`, for which the composite z-score in the assay with Albumin (Bos taurus) is 0.503; in assay [2], 0.0694; in assay [3] it was -0.0149; in assay [4], 0.724; in assay [5], 1.07; in assay [6], -0.247. The composite z-score was 0.495 in the assay with Sam68 (KHDRBS1), -0.178 in assay [7] and 0.0171 in assay [8]. The composite Z-score in assay [1] is -0.0189 (inactive).

`CCCCCCc1nc(-c2ccc(OC)nc2)cc2c1[Si](C(C)C)(C(C)C)OC2`: the composite z-score with Albumin (Bos taurus) was -0.361; in assay [2] it was -0.0858; in assay [3], -0.104; in assay [4] it was 0.445; in assay [5], -0.689; in [6] it was -0.293. The values for the composite z-score (in the assay on Sam68 (KHDRBS1); in [7]; in assay [8]) were -0.299, -0.0659 and 0.502, respectively. In addition, the composite Z-score in [1] was 0.582 (inactive).

In the case of `Cc1ccc(S[C@]2(C(=O)NCCN3CCOCC3)CC(=O)N(C3CCCCC3)[C@@H]2c2ccc(CO)cc2I)cc1`, the composite z-score was 0.81 with Albumin (Bos taurus); -0.101 in assay [2]; -0.155 in [3]; 0.405 in assay [4]; 2.89 in [5]; -0.006 in [6]. The composite z-score worked out at 1.27 in the assay with Sam68 (KHDRBS1), 0.138 in assay [7] and 1.11 in assay [8]. For the same compound, the composite Z-score in [1] was 0.918 (inactive).

For `CCCCC(O)C1C=CC2C(=O)NC(=O)C2N1Nc1ccc(Cl)cc1Cl` (stereo not given), the composite z-score in the assay with Albumin (Bos taurus) was 0.891; in assay [2], 0.23; in assay [3], 0.0264; in assay [4] it was 0.253; in [5], 2.54; in [6], 0.0614. Besides, the composite z-score in the assay with Sam68 (KHDRBS1) was 0.0434; in assay [7], -0.452; in assay [8] it was 0.255. The composite Z-score in assay [1] is 0.593 (inactive).

Turning to `CN(C)CCCNC(=O)[C@@H]1c2ccccc2C(=O)N(C2Cc3ccccc3C2)[C@H]1c1ccc(CO)cc1`, the composite z-score is 0.274 with Albumin (Bos taurus); -0.45 in assay [2]; 0.197 in [3]; 0.505 in assay [4]; 0.132 in [5]; 0.682 in [6]. The values for the composite z-score (in the assay with Sam68 (KHDRBS1); in [7]; in [8]) were 1.3, -0.0701 and 0.491, respectively. The composite Z-score in assay [1] is 0.0516 (inactive).
